Growth data for 25 compounds are collected here from PubChem BioAssay (NCI).

Compounds without any hit were thinned out: in the full panel of roughly 83,000, 20% have a hit.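 Percent growth is the endpoint: 0 to 100 indicates growth inhibition (40 means 60% inhibition), 0 means no net growth, and negative values indicate cell death.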 Unmarked numbers belong to inactive results. Calls of active or inactive are those of the source. How the source made its calls: active means growth percent below 10; inactive means the rest.

What all share (assay): NCI-60 one-dose screen, 48 h (100 = growth as untreated, 0 = no growth, -100 = all killed)
What all share (details): 10 µM unless noted

The test system of experiment [1] is T-47D breast.
Experiment [2] concerns MDA-MB-435 melanoma.
For experiment [3], the system named is SW-620 colon.
Experiment [4] concerns MCF7 breast.
Experiment [5] has as its system HCT-116 colon.
The test system of experiment [6] is HCC-2998 colon.
Experiment [7] relates to KM12 colon.
Experiment [8] concerns BT-549 breast.

Take `COc1cccc(OCC(O)CN2CCN(c3ccccc3)CC2)c1` (stereo not drawn): the growth in experiment [1] is 100%; in experiment [2], 121%; in experiment [3], 112%; in experiment [4] it was 108%; in experiment [5] it was 112%; in experiment [6], 106%. Further, the growth in experiment [7] is 112%.
For the compound `N#Cc1c(NN)n(C2OC(CO)C(O)C2O)c2ncnc(N)c12` (stereo not drawn), the growth is -14.9% (active) in experiment [1]; -15.5% (active) in experiment [2]; -15.6% (active) in experiment [3]; -11.2% (active) in experiment [4]; 2.09% (active) in experiment [5]; -9.45% (active) in experiment [6]. Moreover, in experiment [7], the growth is 1.94% (active).
On to `O=C(CS)OCC(COC(=O)CS)(COC(=O)CS)COC(=O)CS`, for which the growth in experiment [1] was 89.1%; in experiment [8], 108%; in experiment [3] it was 107%; in experiment [4], 75.9%; in experiment [5], 79.6%; in experiment [6] it was 92.2%. For the same compound, the growth in experiment [7] is 67.5%.
Regarding `Cc1nc2c(-c3cnc(N)nc3)nc(N3CCOCC3)nc2n1C(C)C`, the growth in experiment [1] was -18% (active); in experiment [8], -3.32% (active); in experiment [3], 11.3%; in experiment [4], 9.9% (active); in experiment [5] it was 17.2%; in experiment [7], 5.78% (active).
As for `O=C(Nc1ccc(Br)cc1)Nc1ccccc1Cl`, the growth in experiment [1] is 74.9%; in experiment [8] it was 103%; in experiment [3], 96.4%; in experiment [4], 71%; in experiment [5], 71.8%; in experiment [6] it was 91%. Also, in experiment [7], the growth was 90.4%.
For the compound `COC(=O)c1ccc(NC(N)=NCCC(C)(C)c2ccc(C(F)(F)F)cc2)nc1`, the growth in experiment [8] is 42.6%; in experiment [2], 50.1%; in experiment [3], 25%; in experiment [4], 10%; in experiment [5], 8.17% (active); in experiment [6] it was -54% (active).
Take `Nc1ncnc2c1N=C(c1ccc(F)cc1)CC(c1sc(Cl)nc1Cl)N2` (stereo not drawn): the growth in experiment [1] was 88.3%; in experiment [8] it was 78%; in experiment [3] it was 101%; in experiment [4], 86.6%; in experiment [5], 91.1%; in experiment [6], 101%. The growth in experiment [7] is 105%.
`Cn1nc(C(F)(F)F)cc1-c1cc(Cl)c(OCc2ccc(Cl)cc2)c(-c2ccc(Cl)c(C(F)(F)F)c2)c1O`: the growth is -0.385% (active) in experiment [8]; 1.41% (active) in experiment [2]; 12.2% in experiment [3]; 3.29% (active) in experiment [4]; -11.1% (active) in experiment [5]; 13.6% in experiment [6]. In addition, the growth in experiment [7] was 7.08% (active).
As to `CCCCCCCCCCCCCCCCOc1ccc(S(=O)(=O)N(C)C)cc1[N+](=O)[O-]`, the growth in experiment [8] was 97.4%; in experiment [2], 107%; in experiment [3], 113%; in experiment [4] it was 95.8%; in experiment [5], 98.2%; in experiment [6], 122%. For the same compound, the growth in experiment [7] is 112%.
Turning to `C#CC[C@@H]1C[C@]2(C)[C@H]3CC[C@@H]4[C@H]5C(C(=C)C)CC[C@]5(C(=O)NCCCN5CCN(CCCN)CC5)CC[C@@]4(C)[C@]3(C)CC[C@H]2C(C)(C)[C@H]1OC(C)=O` (stereo partly drawn), the growth in experiment [8] is 75.6%; in experiment [2], -73.3% (active); in experiment [3], -79.4% (active); in experiment [4], -75.4% (active); in experiment [5], -95.3% (active); in experiment [6] it was -23.5% (active). For the same compound, the growth in experiment [7] was -74.6% (active).
With `C#CC[C@@H]1C[C@]2(C)[C@H]3CC[C@@H]4[C@H]5C(C(=C)C)CC[C@]5(C(=O)NCCCCN)CC[C@@]4(C)[C@]3(C)CC[C@H]2C(C)(C)[C@H]1OC(C)=O` (stereo partly drawn), the growth in experiment [8] is 41.2%; in experiment [2], -92.2% (active); in experiment [3] it was -66.8% (active); in experiment [4] it was -71.6% (active); in experiment [5], -85.7% (active); in experiment [6], -11.1% (active). The growth in experiment [7] is -66.8% (active).
`Cc1ccc(-c2cnc3sc4ccc(Cl)cc4n23)cc1`: the growth in experiment [8] is 100%; in experiment [2] it was 105%; in experiment [3] it was 89.7%; in experiment [4], 81.5%; in experiment [5], 89%; in experiment [6], 105%. Further, in experiment [7], the growth was 96.5%.
On to `Brc1cccc(-n2ncc3c(Nc4ccc(-c5nnc(-c6ccccc6)o5)cc4)ncnc32)c1`, for which the growth is 101% in experiment [8]; 106% in experiment [2]; 99.5% in experiment [3]; 99.5% in experiment [4]; 94.7% in experiment [5]; 100% in experiment [6]. In experiment [7], the growth is 102%.
For the compound `CCOC(=O)C(=CNc1ccccc1Cl)C(=O)OCC`, the growth is 106% in experiment [8]; 76.9% in experiment [2]; 98.4% in experiment [3]; 93.8% in experiment [4]; 97.9% in experiment [5]; 102% in experiment [6]. Moreover, the growth in experiment [7] is 105%.
For `C#CC[C@@H]1C[C@]2(C)[C@H]3CC=C4[C@H]5[C@@H](C)[C@H](C)CC[C@]5(C(=O)NCCCCCCCCN)CC[C@@]4(C)[C@]3(C)CC[C@H]2C(C)(C)[C@H]1OC(C)=O`, the growth in experiment [8] is 93.7%; in experiment [2], -62.4% (active); in experiment [3], -61.9% (active); in experiment [4], -80.4% (active); in experiment [5], -99.4% (active); in experiment [6], 58.4%. The growth in experiment [7] is 0.426% (active).
As to `C#CC[C@@H]1C[C@]2(C)[C@H]3CC=C4[C@H]5[C@@H](C)[C@H](C)CC[C@]5(C(=O)NCCCN5CCN(CCCN)CC5)CC[C@@]4(C)[C@]3(C)CC[C@H]2C(C)(C)[C@H]1OC(C)=O`, the growth is -3.81% (active) in experiment [8]; -74.2% (active) in experiment [2]; -51% (active) in experiment [3]; -75.8% (active) in experiment [4]; -83.9% (active) in experiment [5]; -34.1% (active) in experiment [6]. Besides, in experiment [7], the growth was 1.28% (active).
Take `Cn1nc(C(F)(F)F)cc1-c1c[nH]c(OCc2ccc(Cl)cc2)c(-c2ccc(Cl)c(C(F)(F)F)c2)c1=O`: the growth in experiment [8] was 2.51% (active); in experiment [2], 1.96% (active); in experiment [3], 12.6%; in experiment [4], 1.28% (active); in experiment [5] it was 4.49% (active); in experiment [6], 13.3%. The growth in experiment [7] is 8.85% (active).
With `CCOC(=O)C1=C(C)NC(SCc2nnc(-c3ccc(Cl)cc3)o2)=NC1c1ccc(Br)cc1` (stereo not drawn), the growth in experiment [8] is 79.8%; in experiment [2] it was 65.1%; in experiment [3], 91%; in experiment [4], 44.8%; in experiment [5], 48.6%; in experiment [6] it was 91.2%. In addition, in experiment [7], the growth was 76%.
Take `CCCCCNCCCCCNc1cc(OC)cc2cccnc12`: the growth in experiment [8] is 69.2%; in experiment [2] it was 103%; in experiment [3], 90.9%; in experiment [4], 50.6%; in experiment [5] it was 63.5%; in experiment [6] it was 93.4%. In addition, the growth in experiment [7] is 103%.
For the compound `Cc1ccc(Nc2nc(NCCO)c3ccccc3n2)cc1C`, the growth in experiment [8] is 37.7%; in experiment [2] it was -35.8% (active); in experiment [3], 13.5%; in experiment [4], 24.4%; in experiment [5], 16.5%; in experiment [6] it was 11.6%. Moreover, in experiment [7], the growth is 9.68% (active).
Take `CN1CCN(Cc2ccc(NC(=O)c3cncc(C#Cc4ncc5cnccn45)c3)cc2C(F)(F)F)CC1`: the growth in experiment [8] is 63.7%; in experiment [2] it was 39.3%; in experiment [3], 22%; in experiment [4], 36%; in experiment [5] it was 16.6%; in experiment [6], 43.1%. The growth in experiment [7] is 13.2%.
On to `O=C(c1ccc(C(F)(F)F)c(Cl)c1)N(Cc1ccc(Cl)cc1)c1ccc(-c2cc(C(F)(F)F)[nH]n2)c(O)c1`, for which the growth in experiment [8] is 14.6%; in experiment [2], 10.1%; in experiment [3], 17.2%; in experiment [4], 4.31% (active); in experiment [5], 3.75% (active); in experiment [6] it was 13.6%. For the same compound, the growth in experiment [7] is 10%.
Turning to `Oc1c(-c2cc(C(F)(F)F)[nH]n2)cc(Cl)c(OCc2ccc(Cl)cc2)c1-c1ccc(Cl)c(C(F)(F)F)c1`, the growth in experiment [8] was -11.9% (active); in experiment [2], -16.9% (active); in experiment [3] it was 8.41% (active); in experiment [4], 2.3% (active); in experiment [5], -23.8% (active); in experiment [6], 12.7%. The growth in experiment [7] is 1.97% (active).
`CN1CCN(c2ccc(N3Cc4ccccc4OC4=C3C(=O)c3c(O)ccc(O)c3C4=O)cn2)CC1`: the growth in experiment [8] is -78.8% (active); in experiment [2] it was 0.932% (active); in experiment [3] it was -61.1% (active); in experiment [4], -39.2% (active); in experiment [5], -80.9% (active); in experiment [6], -65.8% (active). For the same compound, the growth in experiment [7] is -53.2% (active).
In the case of `COc1ccc(C(=O)/C=C/c2cn(-c3ccccc3)nc2-c2cccc(Nc3ccnc4cc(Cl)ccc34)c2)cc1`, the growth was 100% in experiment [8]; 66% in experiment [2]; 97.8% in experiment [3]; 85.8% in experiment [4]; 91.9% in experiment [5]; 109% in experiment [6]. In experiment [7], the growth was 94.9%.
